Most compounds without a hit are left out; they make up all but 3.8% or so of the library.
HT1080 IDH1KD tx: qHTS for induction of synthetic lethality in tumor cells producing 2HG: qHTS for the HT-1080-IDH1KD cell line; HT-1080 IDH1 knockdown viability, ATP luminescence, 48 h; Potency, µM (titrated, usually from 46.1 µM), most hits filed as cytotoxic; actives 2% (n = 360,000); AID 686971, 2013
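Knockdown cells (IDH1KD HT-1080) received compounds 2 h after plating at 750 cells/well and were kept 48 h at 37 °C in 5% FBS RPMI. A CellTiter-Glo luminescence read gave % activity for curve fitting.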
HepG2 viability: qHTS for Inhibitors of TGF-b: Cytotox Counterscreen. HepG2 CAGA-GFP viability, ATP luminescence, 18 h. Potency, µM (doses to about 46.1 µM), hits mostly cytotoxic. actives 0.76% (n = 410,000). AID 588856, 2011
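CellTiter-Glo luminescence gave cytotoxicity after 18 hours at 37 degrees C. The cells were HepG2 CAGA-GFP in 1% FBS DMEM, stimulated with 500 pg/mL TGF-beta after compound addition. %Activity was normalised to no-cell wells (complete cell-killing) and DMSO (no toxicity), and curves were fitted and classified.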
ATXN viability: Viability Counterscreen for Primary qHTS for Inhibitors of ATXN expression; S2 cells (HEK-293 line with an ATXN2-luciferase reporter) viability, CellTiter-Fluor protease fluorescence, 24 h; Potency, µM (top dose mostly 56.7 µM), usual class: cytotoxic; actives 0.49% (n = 400,000); AID 651635, 2014; further: nearly all actives have a fitted effect of over 40% in size
HT1080-NT tox: qHTS for induction of synthetic lethality in tumor cells producing 2HG: qHTS for the HT-1080-NT fibrosarcoma cell line. HT-1080-NT fibrosarcoma viability, CellTiter-Glo ATP luminescence, 48 h. Potency, µM (top dose mostly 46.1 µM), usual class: cytotoxic. actives 1.6% (n = 360,000). AID 686970, 2013;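 further: NT is the 2HG producing partner of a matched IDH1 knockdown line; nearly all actives have a fitted effect of over 55% in size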
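Fibrosarcoma NT cells, 750 per well in 5% FBS RPMI, were exposed to compound for 48 hours. Viability: CellTiter-Glo luminescence.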
ATXN2 expr inh: Primary qHTS for Inhibitors of ATXN expression; HEK-293 ATXN2-luciferase reporter, luminescence, 24 h; Potency, µM (doses to about 57 µM), usual class: inhibitors; actives 0.72% (n = 360,000); further: nearly all actives have a fitted effect of over 55% in size
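qHTS (up to 57 uM final) was run with 24 h compound exposure of reporter cells at 37 °C. Each well was multiplexed: SteadyGlo luminescence measured ATXN2-luciferase expression after a fluorogenic Gly-Phe-AFC viability readout (25 uM final).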
TGFb inhibitor: qHTS for Inhibitors of TGF-b; HepG2 CAGA-GFP TGF-b/SMAD3 reporter, GFP fluorescence, 18 h; TGF-beta stimulated, 500 pg/mL final; Potency, µM (highest dose often 46.1 µM), usual class: inhibitors; actives 1.2% (n = 410,000); further: nearly all actives have a fitted effect of over 65% in size
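Using HEPG2 CAGA-GFP reporter cells at 1000 cells/well, we pinned test compounds, stimulated with recombinant TGF-beta (500 pg/mL final) and measured total well GFP after 18 h.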
Numbers stand for hits; ! = repeats disagree. The call rests on the fitted dose curve; in most records, active means well fitted curve in the direction sought with a large enough effect; inconclusive means small, poorly fitted or top-dose-only effect, or another doubt; inactive means no such curve, though single readings can be large; an effect the other way counts as inactive or inconclusive.

Cc1ccc(C23CC4CC(CC(NC(=O)NCCN(C)C)(C4)C2)C3)cc1 was read as HT1080 IDH1KD tx inconclusive, HepG2 viability inactive, ATXN viability inactive, HT1080-NT tox 20.6µM, ATXN2 expr inh inconclusive and TGFb inhibitor inconclusive.
CSc1nn(Cc2ccc(Cl)cc2)c(N(C(C)=O)C(C)=O)c1S(=O)(=O)c1ccccc1 was read as HepG2 viability inactive, ATXN2 expr inh inconclusive and TGFb inhibitor inconclusive.
CC(=O)Cc1nsc(NC(=O)c2ccc(-c3cccc(C(F)(F)F)c3)o2)n1 was read as HT1080 IDH1KD tx inactive, HepG2 viability inactive, ATXN viability inactive, HT1080-NT tox inactive, ATXN2 expr inh inactive and TGFb inhibitor inactive.
For Oc1ccc2ccccc2c1/C=N/c1nc2c(s1)CCCC2 the results were HT1080 IDH1KD tx 23µM, HepG2 viability inactive, ATXN viability inactive, HT1080-NT tox inconclusive, ATXN2 expr inh inactive and TGFb inhibitor inconclusive.
Screening CCS(=O)(=O)c1ccc(N=Nc2ccc(O)c3ncccc23)c(OC)c1 returned HT1080 IDH1KD tx 5.2µM, HepG2 viability inactive, HT1080-NT tox 1.5µM, ATXN2 expr inh inconclusive and TGFb inhibitor inconclusive.
Screening COc1ccc(C(=O)c2sc(Nc3ccccc3)nc2N)cc1OC returned HT1080 IDH1KD tx inconclusive, HepG2 viability inactive, HT1080-NT tox inconclusive, ATXN2 expr inh inconclusive and TGFb inhibitor 12.6µM.
`Cc1ccccc1C(=O)Nc1cccc(C(=O)N/N=C/c2cc(Cl)cc([N+](=O)[O-])c2O)c1` gave HT1080 IDH1KD tx inconclusive, HepG2 viability inactive, ATXN viability inactive, HT1080-NT tox inconclusive, ATXN2 expr inh 22.4µM and TGFb inhibitor inactive.
`CN(C)Cc1c(C(C)(C)O)[nH]c2ccc(C(F)(F)F)cc12` gave HT1080 IDH1KD tx inactive, HepG2 viability inactive, ATXN viability inactive, HT1080-NT tox inactive, ATXN2 expr inh inactive and TGFb inhibitor inactive.
For CCOc1ccccc1NC(=O)N(Cc1ccc(C)o1)C1CCN(C(C)=O)CC1 the results were HepG2 viability inactive, ATXN viability inactive, ATXN2 expr inh inactive and TGFb inhibitor inactive.
Screening Cc1nc2c(OCc3ccc(F)c(F)c3)cccn2c1N(C)C(=O)CCC1CCCC1 returned HT1080 IDH1KD tx 18.4µM, HepG2 viability inactive, ATXN viability inconclusive, HT1080-NT tox inconclusive, ATXN2 expr inh inconclusive and TGFb inhibitor inconclusive.
O=C(Nc1ccc(C(=O)OCc2cc(=O)n3c4c(sc3n2)CCCC4)cc1)c1ccc(Cl)cc1 was read as HepG2 viability inactive and TGFb inhibitor inactive.
`COc1ccc(C)c2sc(N(CCCN(C)C)C(=O)CS(=O)(=O)c3ccc(F)cc3)nc12` gave HT1080 IDH1KD tx inactive, HepG2 viability inactive, ATXN viability inactive, HT1080-NT tox 18.4µM, ATXN2 expr inh inactive and TGFb inhibitor inactive.
O=C1NC[C@@H](CCCCN2C[C@H](Cc3ccccc3)N(CC3CCCCC3)C(=O)C2=O)N(CCc2ccc(O)cc2)C1=O was read as HT1080 IDH1KD tx inactive, ATXN viability inactive, HT1080-NT tox inactive and ATXN2 expr inh inactive.
`CC(NC(=O)C1CCN(Cc2ccccc2)CC1)c1cccc2ccccc12` (stereo unspecified) gave HT1080 IDH1KD tx inconclusive, HepG2 viability inactive, ATXN viability inactive, HT1080-NT tox inconclusive, ATXN2 expr inh inactive and TGFb inhibitor inactive.
`CSc1nn(Cc2cccc(F)c2)c(N(C(C)=O)C(C)=O)c1S(=O)(=O)c1ccccc1` gave HepG2 viability inactive, ATXN viability 17.8µM, ATXN2 expr inh inconclusive and TGFb inhibitor inconclusive.
COc1ccc(C)cc1NS(=O)(=O)c1ccc(-c2cnc(C3CC3)o2)cc1 was read as HT1080 IDH1KD tx 0.0073µM, HepG2 viability inactive, ATXN viability inconclusive, HT1080-NT tox inconclusive, ATXN2 expr inh inactive and TGFb inhibitor 3.55µM.
`CC(=O)c1cccc([N+](=O)[O-])c1` gave HT1080 IDH1KD tx inactive, HepG2 viability inactive, ATXN viability inactive, HT1080-NT tox inactive, ATXN2 expr inh inactive and TGFb inhibitor inactive.
`Cc1ccccc1NC(=O)Nc1nc(C(N)Cc2ccccc2)cs1` (stereo unspecified) gave HT1080 IDH1KD tx inconclusive, HepG2 viability inactive, ATXN viability inconclusive, HT1080-NT tox 23µM, ATXN2 expr inh inconclusive and TGFb inhibitor inconclusive.
Screening Cc1cc(C)nc(S[C@@H]2C[C@@H](C(=O)N3CCCN(C)CC3)N(Cc3cc(F)ccc3F)C2)n1 returned ATXN viability inactive.
`COc1ccc(-c2csc3ncnc(Nc4ccc(OC)c(OC)c4)c23)cc1` gave HepG2 viability inactive, ATXN viability inconclusive, ATXN2 expr inh inconclusive and TGFb inhibitor 10µM.
O=C(COc1ccccc1)NNc1nc2c(F)cc(F)cc2s1 was read as HT1080 IDH1KD tx inactive, HepG2 viability inactive, ATXN viability inactive, HT1080-NT tox inactive, ATXN2 expr inh inactive and TGFb inhibitor inactive.
`CC(C)(C)c1cc(NCCCn2ccnc2)n2ncc(-c3ccccc3)c2n1` gave HT1080 IDH1KD tx 16µM, HepG2 viability inactive, ATXN viability inactive, HT1080-NT tox 18µM, ATXN2 expr inh inactive and TGFb inhibitor inconclusive.
For C[N+]1(CC(=O)c2ccccc2)CCc2ccccc2C1 (stereo unspecified) the results were HepG2 viability inactive and TGFb inhibitor inactive.
`CCOc1cc(CNc2ccc(O)cc2)ccc1OCc1ccc(Cl)cc1` gave HepG2 viability inactive, ATXN viability inconclusive, ATXN2 expr inh inactive and TGFb inhibitor 13µM.
CN(C(=O)c1cnc(N2CCOCC2)c2ccccc12)c1ccccc1F was read as HepG2 viability inactive and TGFb inhibitor inactive.
For O=C(Nc1nc2c(F)cc(F)cc2s1)c1ccccn1 the results were HT1080 IDH1KD tx 6.5µM, HepG2 viability inactive, ATXN viability inconclusive, HT1080-NT tox inconclusive, ATXN2 expr inh inconclusive and TGFb inhibitor inconclusive.
For COCCCNC(=O)C[C@@H]1C[C@@]2(C(=O)OC)CC(C)(C)CC=C2N(Cc2cccc3ccccc23)C1=O the results were HT1080 IDH1KD tx inactive and HT1080-NT tox inactive.

Assay outcomes: PubChem BioAssay, National Center for Advancing Translational Sciences (NCATS)
